# Measured values: PubChem BioAssay (NCATS)
# Results filed as inconclusive are left out. Values without a mark were called inactive. The source made the active and inactive calls. The call rests on the fitted dose curve; in most records, active means well fitted inhibition curve with a large enough effect; inconclusive means small, poorly fitted or top-dose-only effect; inactive means flat fitted curve, though single readings scatter.
# System: Zika virus NS2B-NS3 protease
# Assay: Primary screen GU AMC qHTS for Zika virus inhibitors (AID 1347154);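 further: 0% = no-inhibitor control and -100% = no-enzyme control; nearly all actives have a fitted effect of over 70% in size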
# Conditions: Zika NS2B-NS3 unlinked protease, AMC fluorogenic substrate; series mostly up to 54.1 µM; activity change, negative = inhibition: at the top concentration
# Text: Avindra Nath, Ph.D., National Institute of Neurological Disorders and Stroke (NINDS), Bethesda, MD
# Radhakrishnan Padmanabhan, Ph.D., Georgetown University (GU), Washington D.C.
# Zika Virus causes congenital defects, including microcephaly and is associated with Guillain-Barre syndrome, eningoencephalitis and myelitis in infected adult. […] Using a target-based approach, we hope to establish a screening paradigm to uncover novel, cell-active NS2B-NS3 protease (Zika Virus) specific inhibitors from NCATS' collection of small molecules using qHTS.
# Early Translation Branch (ETB)
# National Center for Advancing Translational Sciences (NCATS), Rockville, MD
# National Institute of Health (NIH), Bethesda, Maryland
# Padmanabhan lab provided the NS2B hydrophilic domain and NS3 protease domain in a noncovalent complex used for the unlinked assay. Control compound aprotinin is obtained from Thermo Scientific (#78432; Waltham, Massachusetts). NS2B-NS3 AMC substrate (Bz-Nle-Lys-Arg-Arg-AMC; Nle-KRR-AMC) purchased from Bachem (#I-1995; Torrance, CA). Ac-VKTGKR-AMC purchased from Genscript or Bachem, Ac-FAAGKR-AMC purchased from Genscript, Ac-GLVKRR-AMC purchased from Genscript, Ac-LKKR-AMC purchased from Genscript.
# GU AMC unlinked NS2B-NS3 protease qHTS protocol
# Briefly, 3 microL of Zika virus unlinked NS2B-NS3 protease (25 nM for linked final concentration), in assay buffer (10 mM Tris-HCl pH 8.0 with 0.01% Tween 20) was dispensed into a 1,536-well solid-bottom black plate (Greiner Bio One, Monroe, NC). […] Plates were then read immediately on a ViewLux High-throughput CCD imager (PerkinElmer, Waltham, MA) equipped with standard UV fluorescence optics (340(30) nm excitation, 450(20) nm emission) then incubated (room temperature, protected from light) for 15 minutes (~20% conversion). The change in fluorescence intensity over the 15-minute reaction period was normalized against no-inhibitor and no-enzyme controls and the resulting percent inhibition data were fitted to a 4-parameter Hill equation. Aprotinin was used as the intraplate control.
Compound,"activity change, negative = inhibition",outcome
CCOC(=O)C1=C(COCCN)NC(C)=C(C(=O)OC)C1c1ccccc1Cl (stereo not given),8.98%,–
CCC(C)[C@@H](N)C(=O)O (stereo not given in full),-0.221%,–
O=C(O)CCC(=O)c1ccc(-c2ccccc2)cc1,-1.37%,–
NC[C@H]1O[C@H](O[C@H]2[C@H](O)[C@@H](O[C@H]3O[C@H](CO)[C@@H](O)[C@H](N)[C@H]3O)[C@H](N)C[C@@H]2N)[C@H](N)C[C@@H]1O,-3.81%,–
CC/C=C\C/C=C\C/C=C\C/C=C\C/C=C\C/C=C\CCC(=O)O,–,inactive
O=C(O)CCC/C=C\C[C@@H]1[C@@H](/C=C/[C@@H](O)COc2cccc(Cl)c2)[C@H](O)C[C@@H]1O,–,inactive
COc1ccc(C[C@H](C)NC[C@@H](O)c2ccc(O)c(NC=O)c2)cc1,8.5%,–
CC/C=C\C/C=C\C/C=C\CCCCCCCC(=O)O,-0.651% [at 6.83 µM],–
O=C1CCC(c2ccccc2)(C2CCN(Cc3ccccc3)CC2)C(=O)N1 (stereo not given),-2.57%,–
CNC(=O)[C@H](Cc1c[nH]c2ccccc12)NC(=O)[C@@H](CC(=O)NO)CC(C)C,14.7%,–
CCCCC[C@H](O)/C=C/[C@H]1[C@H](O)CC(=O)[C@@H]1CCCCCCC(=O)O,5.76% [at 6.83 µM],–
Nc1ccc(N=Nc2ccccc2)c(N)n1,-10.6%,–
COC(=O)C(CN)c1c[nH]c2ccc(OC)cc12 (stereo not given),19.5%,–
O=C(O)[C@@H]1C[C@H](CP(=O)(O)O)CCN1,1.53%,–
C[C@@](Cc1ccc(O)c(O)c1)(NN)C(=O)O,1.75%,–
O=C(OCc1ccccc1)c1ccc(O)cc1,-6.89%,–
N[C@H](CC(=O)O)C(=O)O,–,inactive
CN(C)CCCSc1ccccc1NC(=O)/C=C/c1ccccc1,-8.77%,–
COc1ccc2nc(NC(=O)Nc3ccccc3)sc2c1,3.98%,–
O=C(O)Cc1nn(Cc2ccc(Br)cc2F)c(=O)c2ccccc12,21.6%,–
